In PubChem BioAssay AID624504 (Sanford-Burnham Center for Chemical Genomics, 2012):
Among all 5,000 compounds or so, about 3,900 (78%) were called active. So high a share suggests a set chosen from earlier hits. The list is a sample of the results. Values without a mark were called inactive. No stated cut-off is given here; in the data, active means inhibition above about 22%; inactive means the rest.

assay: fluorescence retest of MPTP screen hits in isolated mitochondria, single concentration (AID 624504); details: membrane potential, Rhodamine 123 fluorescence, at 10 µM, stronger effect = higher value;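 further: 0% = DMSO vehicle and 100% = positive control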

SMILES	inhibition
Cc1cccc(NC(=O)Nc2cccc(Oc3c(F)c(F)c(F)c(F)c3F)c2)c1	62.1% (active)
Cc1nnc(SC(C(=O)Nc2cc(Cl)cc(Cl)c2)c2ccccc2)[nH]c1=O (configuration not stated)	86.5% (active)
Cc1oc2c(F)c(F)c(F)c(F)c2c1S(=O)(=O)Nc1cccc(C(F)(F)F)c1	83.5% (active)
COc1ccc(Sc2ccc(NC(=O)c3cccc(Cl)c3)cc2C#N)cc1	77.8% (active)
S=C(NCCc1ccccc1)NCc1ccccc1Cl	67.2% (active)
Cc1ccc(NC(=O)CN(C)CC(=O)Nc2cccc(F)c2)cc1[N+](=O)[O-]	100% (active)
Cn1nccc1C(=O)NC1CCCc2c1cnn2-c1ccc(F)cc1F (configuration not stated)	101% (active)
CC(=N\NC(=O)c1cc(Br)ccc1O)/C(=N/O)C(=O)Nc1ccccc1	78.4% (active)
NS(=O)(=O)c1ccc(NC(=S)Nc2ccc(Br)c(Cl)c2)cc1	76% (active)
O=C(Cc1ccc(-n2c(=O)[nH]c3ccccc3c2=O)cc1)N1CCN(c2cccc(Cl)c2)CC1	49.8% (active)
CN1CCC[C@@H]1CCO[C@](C)(c1ccccc1)c1ccc(Cl)cc1	-12.2%
CCCc1nc2scc(-c3ccc(C)cc3)c2c(=O)n1N	20.9% (active)
NC(N)=N/N=C/c1ccc(Cl)c([N+](=O)[O-])c1	-8.15%
O=[N+]([O-])c1ccc(N/N=C/c2ccccc2)cc1	81.9% (active)
CCCCN(CCCC)CCC(O)c1cc2c(Cl)cc(Cl)cc2c2cc(C(F)(F)F)ccc12 (configuration not stated)	-7.09%
CCCC(C(=O)OCCN(CC)CC)(c1ccccc1)c1ccccc1	4.44%
O=C(Nc1nc2c(F)cc(F)cc2s1)C1COc2ccccc2O1 (configuration not stated)	76.6% (active)
O=C(NCCNc1ccc([N+](=O)[O-])cc1)c1cccc2c(Br)cccc12	84.9% (active)
Cc1nc(CNS(=O)(=O)c2ccc(Oc3ccccc3)cc2)cs1	88.2% (active)
C=CC[n+]1c(-c2ccc(C)cc2)csc1NNC(=O)Nc1ccccc1	83.2% (active)
O=C(/C=C/c1ccc(F)cc1)Nc1cccc(S(=O)(=O)Nc2cccc(C(F)(F)F)c2)c1	69.5% (active)
O=C(NC1CCN(Cc2ccccc2)CC1)c1cc(Br)c(Br)[nH]1	9.55%
S=C(Nc1cccc(Br)c1)N1CCn2cccc2C1c1cccnc1 (configuration not stated)	94.4% (active)
C=CCSc1nsc(NC(=O)Nc2cccc(C(C)=O)c2)n1	84.6% (active)

SMILES	inhibition
Cc1nn(C)cc1CNC(=O)Nc1ccc(Cl)cc1	96.6% (active)
O=c1c2ccccc2nc2n1C(CSCc1ccccc1)CS2 (configuration not stated)	26.1% (active)
CCc1cc2c(NC3CCCC3)ncnc2s1	59.8% (active)
Cc1cc(C)cc(NC(=S)NCc2ccc(F)cc2)c1	57.4% (active)
Cc1ccc(-c2noc(CCC(=O)Nc3ccccc3N3CCN(C)CC3)n2)cc1	-2.79%
CCOC(=O)c1c(NC(=O)CSc2cn(CC)c3ccccc23)sc2c1CCC2	-4.21%
CC(NC(=S)Nc1ccccc1)C1COc2ccccc2O1 (configuration not stated)	87% (active)
CC(C)CC(=O)N/C(N)=N/c1nc2ccccc2s1	50% (active)
O=C(Nc1ccccc1)c1ccccc1NC(=O)C(F)(F)F	85% (active)
CC(=O)c1ccc(NC(=O)Nc2ccc([N+](=O)[O-])cc2C)cc1	90.3% (active)
Clc1ccc(-c2cc(C3CCNCC3)[nH]n2)c(Cl)c1	-10.4%
CCCc1nc2c(c(=O)c3ccccc3n2C)c(=O)n1C1CCCCCC1	19.4%
Cc1[nH]n(-c2cccc(Cl)c2)c(=O)c1-c1ccc(Cl)cc1	98.6% (active)
FC(F)Oc1ccccc1NC(=S)Nc1cccc(Cl)c1Cl	44.5% (active)
CCCCc1nc(NCCN)c(C#N)c2c1CSC(C)(C)C2	-9.33%
Cc1ccc(NC(=O)COc2ccc(-n3ccnc3)cc2)cc1Cl	94.1% (active)
Cc1nc2nc(SCC(=O)Nc3cccc(F)c3)[nH]c2cc1Br	81.1% (active)
O=C(Nc1cccc(Cl)c1)Nc1ccccc1NS(=O)(=O)c1cccs1	89.6% (active)
O=C(NNc1c2ccccc2nc2ccccc12)c1cc2ccccc2cc1O	31.4% (active)
Cc1ccc(C)c(S(=O)(=O)N2CCN(c3ncnc4sccc34)CC2)c1	104% (active)
O=C(c1cc(-c2cccc(O)c2)on1)N1CCc2ccccc2C1	33.5% (active)
O=C(Nc1ccc(OC(F)(F)F)cc1)c1ccc2c(c1)no[n+]2[O-]	88.6% (active)
O=C(NCCCN1CCN(c2ccc(F)cc2)CC1)Nc1ccc([N+](=O)[O-])cc1	89.6% (active)
